Measured values taken from article PMC7862700, “An all-to-all approach to the identification of sequence-specific readers for epigenetic DNA modifications on cytosine”.

How the values were obtained:
Assay in all cases: DAPPL (digital affinity profiling via proximity ligation, sequencing); 10 mM Tris-HCl pH 7.5, 50 mM NaCl, 1 mM DTT, 4% glycerol, room temperature, 30 min; GST-TFs on glutathione beads, 16-mer random dsDNA library, 0.1% formaldehyde crosslink after washing; high values mean tight binding
FEV = target: T1, FEV (Homo sapiens, UniProt Q99581 1-238); conditions: protein: recombinant; tags: N-terminal GST; dsDNA, one strand shown
T1 sequence: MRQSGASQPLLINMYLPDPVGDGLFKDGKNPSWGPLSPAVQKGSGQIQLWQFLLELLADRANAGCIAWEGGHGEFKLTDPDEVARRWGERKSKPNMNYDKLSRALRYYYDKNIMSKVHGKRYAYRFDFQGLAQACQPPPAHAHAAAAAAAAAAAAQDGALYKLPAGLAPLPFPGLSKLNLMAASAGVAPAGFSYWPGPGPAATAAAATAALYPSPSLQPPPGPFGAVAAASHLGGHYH
Summary of the method: (§1)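 After expression in yeast as GST fusions, human transcription factors were bound to glutathione beads, DNA-barcoded and mixed with a tag-only sample. The pools were incubated with 200 nmole of a 16-mer random double-stranded DNA library in Tris/NaCl/DTT/glycerol buffer (30 min, room temperature), washed and crosslinked with 0.1% formaldehyde. Proximity ligation with BsaI/T4 ligase ran for 1 h at 37 °C, before PCR amplification and sequencing on an Illumina NextSeq500. Binding signal is a hexamer's read frequency for a factor divided by its frequency for the tag-only sample.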

ETV5 = ETV5 (Homo sapiens, UniProt P41161 1-510); conditions: protein: recombinant; tags: N-terminal GST; dsDNA, one strand shown
Summary of the method: as §1

HSF1 = HSF1 (Homo sapiens, UniProt Q00613 1-529); conditions: protein: recombinant; tags: N-terminal GST; chain copies: 3; dsDNA, one strand shown
Summary of the method: as §1

SPIC = target: T2, SPIC (Homo sapiens, UniProt Q8N5J4 1-248); conditions: protein: recombinant; tags: N-terminal GST; dsDNA, one strand shown
T2 sequence: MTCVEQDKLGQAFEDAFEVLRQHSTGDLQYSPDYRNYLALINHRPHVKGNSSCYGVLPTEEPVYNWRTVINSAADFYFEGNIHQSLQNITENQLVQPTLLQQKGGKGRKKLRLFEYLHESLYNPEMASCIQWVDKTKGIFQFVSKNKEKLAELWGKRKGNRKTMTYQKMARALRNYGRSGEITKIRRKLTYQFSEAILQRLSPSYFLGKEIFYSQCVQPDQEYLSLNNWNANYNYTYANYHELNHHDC
Summary of the method: as §1

ELF4 = ELF4 (Homo sapiens, UniProt Q99607 1-663); conditions: protein: recombinant; tags: N-terminal GST; dsDNA, one strand shown
Summary of the method: as §1

ELK4 = target: T3, ELK4 (Homo sapiens, UniProt P28324-2 1-405); conditions: protein: recombinant; tags: N-terminal GST; dsDNA, one strand shown
T3 sequence: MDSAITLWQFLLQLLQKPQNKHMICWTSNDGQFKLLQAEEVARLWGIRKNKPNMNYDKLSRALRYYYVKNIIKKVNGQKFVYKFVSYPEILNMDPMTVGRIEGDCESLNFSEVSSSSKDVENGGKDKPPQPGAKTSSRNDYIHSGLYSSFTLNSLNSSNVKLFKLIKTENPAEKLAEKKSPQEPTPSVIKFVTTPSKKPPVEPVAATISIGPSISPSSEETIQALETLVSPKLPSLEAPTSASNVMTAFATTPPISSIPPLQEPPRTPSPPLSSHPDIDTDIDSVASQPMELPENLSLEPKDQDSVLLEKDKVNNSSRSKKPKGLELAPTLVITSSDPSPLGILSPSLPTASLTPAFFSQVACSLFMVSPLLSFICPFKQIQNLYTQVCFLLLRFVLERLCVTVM
Summary of the method: as §1

ETV2 = target: T4, ETV2 (Homo sapiens, UniProt O00321 1-342); conditions: protein: recombinant; tags: N-terminal GST; dsDNA, one strand shown
T4 sequence: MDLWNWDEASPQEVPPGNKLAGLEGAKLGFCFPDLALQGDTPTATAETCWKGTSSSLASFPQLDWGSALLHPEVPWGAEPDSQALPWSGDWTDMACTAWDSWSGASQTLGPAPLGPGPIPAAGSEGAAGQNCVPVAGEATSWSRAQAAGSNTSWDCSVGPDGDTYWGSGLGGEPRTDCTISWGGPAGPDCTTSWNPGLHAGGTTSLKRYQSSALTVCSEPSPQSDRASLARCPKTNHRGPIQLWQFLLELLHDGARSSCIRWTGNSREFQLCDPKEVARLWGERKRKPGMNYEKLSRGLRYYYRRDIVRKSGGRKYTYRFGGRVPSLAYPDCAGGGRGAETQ
Summary of the method: as §1

ELF3 = target: T5, ELF3 (Homo sapiens, UniProt P78545 1-371); conditions: protein: recombinant; tags: N-terminal GST; dsDNA, one strand shown
T5 sequence: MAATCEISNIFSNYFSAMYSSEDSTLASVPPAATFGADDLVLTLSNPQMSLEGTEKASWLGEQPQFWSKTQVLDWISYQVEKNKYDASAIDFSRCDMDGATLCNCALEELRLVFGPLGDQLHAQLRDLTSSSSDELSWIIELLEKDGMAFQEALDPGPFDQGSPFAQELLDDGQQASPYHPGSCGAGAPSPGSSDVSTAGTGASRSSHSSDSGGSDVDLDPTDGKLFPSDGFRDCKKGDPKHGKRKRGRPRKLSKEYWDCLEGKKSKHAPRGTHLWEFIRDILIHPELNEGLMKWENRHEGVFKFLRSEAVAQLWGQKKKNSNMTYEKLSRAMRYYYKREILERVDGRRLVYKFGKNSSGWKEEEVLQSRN
Summary of the method: as §1

CRX = CRX (Homo sapiens, UniProt O43186 1-299); conditions: protein: recombinant; tags: N-terminal GST; dsDNA, one strand shown
Summary of the method: as §1

ETV1 = ETV1 (Homo sapiens, UniProt P50549 1-477); conditions: protein: recombinant; tags: N-terminal GST; dsDNA, one strand shown
Summary of the method: as §1

ERF = target: T6, ERF (Homo sapiens, UniProt P50548 1-548); conditions: protein: recombinant; tags: N-terminal GST; dsDNA, one strand shown
T6 sequence: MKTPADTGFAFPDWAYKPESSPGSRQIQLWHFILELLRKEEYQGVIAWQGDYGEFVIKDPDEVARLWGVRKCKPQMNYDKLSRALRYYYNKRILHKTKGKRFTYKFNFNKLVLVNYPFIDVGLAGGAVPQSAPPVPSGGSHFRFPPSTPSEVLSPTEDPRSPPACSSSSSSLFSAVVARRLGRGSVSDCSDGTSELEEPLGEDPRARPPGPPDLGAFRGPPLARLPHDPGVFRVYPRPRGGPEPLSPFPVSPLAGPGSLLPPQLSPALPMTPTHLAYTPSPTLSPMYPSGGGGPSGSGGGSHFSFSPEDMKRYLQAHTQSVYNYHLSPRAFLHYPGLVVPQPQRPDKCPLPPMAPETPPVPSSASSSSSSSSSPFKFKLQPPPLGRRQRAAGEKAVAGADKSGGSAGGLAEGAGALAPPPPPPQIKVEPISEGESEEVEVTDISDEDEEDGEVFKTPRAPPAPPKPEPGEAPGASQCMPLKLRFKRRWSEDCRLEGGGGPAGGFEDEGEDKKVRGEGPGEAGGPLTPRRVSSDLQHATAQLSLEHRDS
Summary of the method: as §1

ETV3L = target: T7, ETV3L (Homo sapiens, UniProt Q6ZN32 1-361); conditions: protein: recombinant; tags: N-terminal GST; dsDNA, one strand shown
T7 sequence: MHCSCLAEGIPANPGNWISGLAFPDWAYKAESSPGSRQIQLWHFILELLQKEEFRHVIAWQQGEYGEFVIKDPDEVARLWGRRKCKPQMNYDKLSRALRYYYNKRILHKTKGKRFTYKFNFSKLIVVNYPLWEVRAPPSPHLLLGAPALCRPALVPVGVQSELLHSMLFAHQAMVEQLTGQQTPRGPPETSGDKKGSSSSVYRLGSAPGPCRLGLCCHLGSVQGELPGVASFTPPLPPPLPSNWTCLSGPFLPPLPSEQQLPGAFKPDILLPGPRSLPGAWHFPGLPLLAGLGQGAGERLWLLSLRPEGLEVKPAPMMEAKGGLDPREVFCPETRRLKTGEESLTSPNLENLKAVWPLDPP
Summary of the method: as §1

ETS2 = target: T8, ETS2 (Homo sapiens, UniProt P15036 1-469); conditions: protein: recombinant; tags: N-terminal GST; dsDNA, one strand shown
T8 sequence: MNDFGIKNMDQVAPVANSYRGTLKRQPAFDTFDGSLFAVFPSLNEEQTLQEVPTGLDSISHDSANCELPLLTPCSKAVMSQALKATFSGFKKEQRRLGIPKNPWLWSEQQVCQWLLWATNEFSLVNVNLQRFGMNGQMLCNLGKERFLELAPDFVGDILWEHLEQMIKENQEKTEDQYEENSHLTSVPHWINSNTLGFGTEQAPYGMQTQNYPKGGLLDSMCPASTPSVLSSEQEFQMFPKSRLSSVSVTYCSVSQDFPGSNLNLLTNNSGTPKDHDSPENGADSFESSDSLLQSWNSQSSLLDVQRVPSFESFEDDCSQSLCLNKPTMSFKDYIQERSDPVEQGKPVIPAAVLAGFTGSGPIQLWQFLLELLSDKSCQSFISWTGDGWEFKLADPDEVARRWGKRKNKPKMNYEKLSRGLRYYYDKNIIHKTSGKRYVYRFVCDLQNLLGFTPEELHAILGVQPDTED
Summary of the method: as §1

SPDEF = target: T9, SPDEF (Homo sapiens, UniProt O95238 1-335); conditions: protein: recombinant; tags: N-terminal GST; dsDNA, one strand shown
T9 sequence: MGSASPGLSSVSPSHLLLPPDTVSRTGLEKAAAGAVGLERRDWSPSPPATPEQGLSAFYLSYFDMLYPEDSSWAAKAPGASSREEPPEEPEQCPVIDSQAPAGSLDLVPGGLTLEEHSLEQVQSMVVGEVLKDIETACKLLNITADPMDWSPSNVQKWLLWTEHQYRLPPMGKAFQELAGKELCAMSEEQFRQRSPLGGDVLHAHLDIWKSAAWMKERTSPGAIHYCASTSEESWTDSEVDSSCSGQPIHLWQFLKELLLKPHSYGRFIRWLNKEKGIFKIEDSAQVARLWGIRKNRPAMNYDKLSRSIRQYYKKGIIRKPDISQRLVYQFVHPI
Summary of the method: as §1

ETV7 = target: T10, ETV7 (Homo sapiens, UniProt Q9Y603 1-341); conditions: protein: recombinant; tags: N-terminal GST; dsDNA, one strand shown
T10 sequence: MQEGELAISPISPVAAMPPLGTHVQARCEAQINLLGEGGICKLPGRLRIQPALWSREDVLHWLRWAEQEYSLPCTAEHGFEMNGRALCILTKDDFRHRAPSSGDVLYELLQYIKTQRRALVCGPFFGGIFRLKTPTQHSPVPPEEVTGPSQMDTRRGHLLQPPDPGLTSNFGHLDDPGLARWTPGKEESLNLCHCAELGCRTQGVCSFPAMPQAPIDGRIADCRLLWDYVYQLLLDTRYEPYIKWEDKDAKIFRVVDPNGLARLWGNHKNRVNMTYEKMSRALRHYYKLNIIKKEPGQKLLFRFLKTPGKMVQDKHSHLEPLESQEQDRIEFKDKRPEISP
Summary of the method: as §1

ELF5 = target: T11, ELF5 (Homo sapiens, UniProt Q9UKW6-2 1-255); conditions: protein: recombinant; tags: N-terminal GST; dsDNA, one strand shown
T11 sequence: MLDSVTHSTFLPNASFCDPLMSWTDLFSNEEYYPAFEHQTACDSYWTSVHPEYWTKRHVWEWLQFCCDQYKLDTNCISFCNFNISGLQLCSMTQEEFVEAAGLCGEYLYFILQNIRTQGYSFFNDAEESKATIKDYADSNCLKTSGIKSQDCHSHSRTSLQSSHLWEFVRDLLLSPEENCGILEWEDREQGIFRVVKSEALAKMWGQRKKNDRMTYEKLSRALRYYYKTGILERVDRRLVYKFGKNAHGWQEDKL
Summary of the method: as §1

ETV3 = target: T12, ETV3 (Homo sapiens, UniProt P41162-2 1-143); conditions: protein: recombinant; tags: N-terminal GST; dsDNA, one strand shown
T12 sequence: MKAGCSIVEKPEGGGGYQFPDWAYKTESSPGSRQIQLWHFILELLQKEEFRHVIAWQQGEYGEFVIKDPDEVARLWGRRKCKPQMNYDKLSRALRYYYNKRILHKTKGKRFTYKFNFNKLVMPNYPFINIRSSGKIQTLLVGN
Summary of the method: as §1

ETV6 = ETV6 (Homo sapiens, UniProt P41212 1-452); conditions: protein: recombinant; tags: N-terminal GST; dsDNA, one strand shown
Summary of the method: as §1

Sequence of HSF1 (Q00613 whole entry): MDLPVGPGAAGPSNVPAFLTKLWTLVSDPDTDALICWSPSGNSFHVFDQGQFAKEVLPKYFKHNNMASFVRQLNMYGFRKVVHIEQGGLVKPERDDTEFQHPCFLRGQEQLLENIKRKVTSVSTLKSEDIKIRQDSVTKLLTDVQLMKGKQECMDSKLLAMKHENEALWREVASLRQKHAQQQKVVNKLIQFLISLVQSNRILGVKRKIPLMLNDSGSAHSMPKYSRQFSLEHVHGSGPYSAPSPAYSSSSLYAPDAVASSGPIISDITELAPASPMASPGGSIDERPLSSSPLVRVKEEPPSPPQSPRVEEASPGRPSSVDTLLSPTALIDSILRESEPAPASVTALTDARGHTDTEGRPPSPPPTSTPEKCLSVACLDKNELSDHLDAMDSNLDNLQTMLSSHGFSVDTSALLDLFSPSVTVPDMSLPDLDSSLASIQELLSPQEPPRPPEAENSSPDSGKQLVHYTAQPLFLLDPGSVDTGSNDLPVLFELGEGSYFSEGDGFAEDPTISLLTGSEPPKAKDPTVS
Sequence of CRX (O43186 whole entry): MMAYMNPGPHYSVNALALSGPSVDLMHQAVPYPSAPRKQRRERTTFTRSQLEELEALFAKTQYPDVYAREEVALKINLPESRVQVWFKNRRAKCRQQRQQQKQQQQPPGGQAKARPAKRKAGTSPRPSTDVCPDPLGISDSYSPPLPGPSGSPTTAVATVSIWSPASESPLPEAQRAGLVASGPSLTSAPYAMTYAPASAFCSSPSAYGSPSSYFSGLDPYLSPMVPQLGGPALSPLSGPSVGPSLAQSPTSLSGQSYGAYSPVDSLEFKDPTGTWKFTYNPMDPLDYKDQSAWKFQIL
Sequence of ELF4 (Q99607 whole entry): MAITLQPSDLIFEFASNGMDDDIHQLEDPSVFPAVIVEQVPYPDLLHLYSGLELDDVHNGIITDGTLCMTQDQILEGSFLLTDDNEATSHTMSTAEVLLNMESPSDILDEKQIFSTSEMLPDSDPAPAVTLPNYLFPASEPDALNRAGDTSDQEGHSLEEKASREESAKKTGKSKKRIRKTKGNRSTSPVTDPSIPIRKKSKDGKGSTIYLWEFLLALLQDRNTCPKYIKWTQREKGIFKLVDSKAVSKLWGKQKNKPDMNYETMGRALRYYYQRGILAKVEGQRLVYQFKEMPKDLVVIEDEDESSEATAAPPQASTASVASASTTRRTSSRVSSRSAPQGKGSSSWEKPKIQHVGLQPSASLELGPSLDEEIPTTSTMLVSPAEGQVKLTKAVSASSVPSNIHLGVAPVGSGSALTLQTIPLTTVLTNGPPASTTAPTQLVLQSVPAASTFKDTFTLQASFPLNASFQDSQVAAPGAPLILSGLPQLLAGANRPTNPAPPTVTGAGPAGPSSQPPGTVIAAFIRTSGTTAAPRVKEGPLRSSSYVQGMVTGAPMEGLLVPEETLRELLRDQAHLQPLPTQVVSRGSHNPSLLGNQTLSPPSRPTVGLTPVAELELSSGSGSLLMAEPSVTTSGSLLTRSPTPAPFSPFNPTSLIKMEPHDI
Sequence of ETV1 (P50549 whole entry): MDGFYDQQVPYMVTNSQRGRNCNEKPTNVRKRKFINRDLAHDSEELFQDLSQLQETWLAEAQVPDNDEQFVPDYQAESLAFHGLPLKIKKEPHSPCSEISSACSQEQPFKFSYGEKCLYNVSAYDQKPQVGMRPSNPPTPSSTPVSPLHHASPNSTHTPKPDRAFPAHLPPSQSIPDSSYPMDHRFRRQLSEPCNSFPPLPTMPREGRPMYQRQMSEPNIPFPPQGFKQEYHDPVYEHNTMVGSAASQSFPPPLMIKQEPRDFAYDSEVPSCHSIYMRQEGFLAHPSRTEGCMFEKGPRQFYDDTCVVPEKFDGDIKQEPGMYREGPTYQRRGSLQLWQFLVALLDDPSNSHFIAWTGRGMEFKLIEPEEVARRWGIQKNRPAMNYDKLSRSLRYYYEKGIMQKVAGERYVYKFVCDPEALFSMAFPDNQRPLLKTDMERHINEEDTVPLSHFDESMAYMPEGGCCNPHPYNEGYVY
Sequence of ETV6 (P41212 whole entry): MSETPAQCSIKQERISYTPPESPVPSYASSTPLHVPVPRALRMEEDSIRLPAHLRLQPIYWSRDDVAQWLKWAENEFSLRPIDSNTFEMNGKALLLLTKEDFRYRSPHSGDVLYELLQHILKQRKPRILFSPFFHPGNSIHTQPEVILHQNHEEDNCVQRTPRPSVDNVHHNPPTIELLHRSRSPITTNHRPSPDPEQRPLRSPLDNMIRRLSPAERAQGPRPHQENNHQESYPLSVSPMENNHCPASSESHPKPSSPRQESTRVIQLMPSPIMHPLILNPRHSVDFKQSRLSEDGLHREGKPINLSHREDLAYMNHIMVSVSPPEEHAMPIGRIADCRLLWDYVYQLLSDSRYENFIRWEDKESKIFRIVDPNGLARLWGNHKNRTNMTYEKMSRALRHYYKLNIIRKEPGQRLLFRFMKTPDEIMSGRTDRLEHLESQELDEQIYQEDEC
Sequence of ETV5 (P41161 whole entry): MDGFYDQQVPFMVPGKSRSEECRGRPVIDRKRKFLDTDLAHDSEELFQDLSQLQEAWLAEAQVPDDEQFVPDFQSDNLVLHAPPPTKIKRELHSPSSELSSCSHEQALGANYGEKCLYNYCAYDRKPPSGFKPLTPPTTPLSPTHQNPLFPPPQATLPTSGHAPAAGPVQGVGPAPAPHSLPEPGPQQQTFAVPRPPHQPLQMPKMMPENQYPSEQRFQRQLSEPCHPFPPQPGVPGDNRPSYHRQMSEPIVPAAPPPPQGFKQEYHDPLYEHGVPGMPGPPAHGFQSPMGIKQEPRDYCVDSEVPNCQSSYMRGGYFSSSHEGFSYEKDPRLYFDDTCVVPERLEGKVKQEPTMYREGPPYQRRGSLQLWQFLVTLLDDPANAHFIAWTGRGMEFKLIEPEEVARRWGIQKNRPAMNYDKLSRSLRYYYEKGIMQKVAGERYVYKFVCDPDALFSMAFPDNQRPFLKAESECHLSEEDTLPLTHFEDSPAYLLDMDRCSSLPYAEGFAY

Sequence: CTTCCT
- binding signal (FEV): 2.94 fold enrichment (6-mer frequency, TF over GST control)
- binding signal (ETV5): 3.4 fold enrichment (6-mer frequency, TF over GST control)
- binding signal (HSF1): 1.4 fold enrichment (6-mer frequency, TF over GST control)
- binding signal (SPIC): 3.47 fold enrichment (6-mer frequency, TF over GST control)
- binding signal (ELF4): 2.83 fold enrichment (6-mer frequency, TF over GST control)
- binding signal (ELK4): 2.83 fold enrichment (6-mer frequency, TF over GST control)
- binding signal (ETV2): 3.38 fold enrichment (6-mer frequency, TF over GST control)
- binding signal (ELF3): 2.95 fold enrichment (6-mer frequency, TF over GST control)
- binding signal (CRX): 1.19 fold enrichment (6-mer frequency, TF over GST control)
- binding signal (ETV1): 3.18 fold enrichment (6-mer frequency, TF over GST control)
- binding signal (ERF): 2.9 fold enrichment (6-mer frequency, TF over GST control)
- binding signal (ETV3L): 3.08 fold enrichment (6-mer frequency, TF over GST control)
- binding signal (ETS2): 3.37 fold enrichment (6-mer frequency, TF over GST control)
- binding signal (SPDEF): 2.74 fold enrichment (6-mer frequency, TF over GST control)
- binding signal (ETV7): 2.76 fold enrichment (6-mer frequency, TF over GST control)
- binding signal (ELF5): 5.89 fold enrichment (6-mer frequency, TF over GST control)
- binding signal (ETV3): 3.61 fold enrichment (6-mer frequency, TF over GST control)
- binding signal (ETV6): 3.81 fold enrichment (6-mer frequency, TF over GST control)
